Results on 24 molecules are retold here after PubChem BioAssay (Tox21).

“And” between values parts separate entries of the source, which are not always exact repeats. Equal values may be shown once. Records with an inconclusive call do not appear. Some structures have more than one record in an assay (separate samples or runs), and their calls can disagree. The source made the active and inactive calls. Unless noted, calls follow the shape of the full dose curve.

The nature of assay [1]: qHTS assay to identify small molecule agonists of the vitamin D receptor (VDR) signaling pathway - cell viability counter screen (AID 743224; active = well fitted curve in the direction sought with a large enough effect in the repeat runs; an effect the other way counts as inactive or inconclusive; also: nearly all actives have a fitted effect of over 50% in size). The note with it: VDR-bla HEK293T viability, CellTiter-Glo luminescence, 16 h; series mostly up to 62.6 µM. The procedure, abridged:
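Cells: VDR-bla, 2,000/well, settled 4 h. Treatment: compounds in DMSO, 16 h, 37C/5% CO2. Readout: CellTiter-Glo luminescence after 30 min RT.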
On the technique in general: In qHTS, concentration-response curves come from the screen itself.

A short description of assay [2]: qHTS assay to identify small molecule agonists of the NFkB signaling pathway - cell viability counter screen (AID 1159515). Also: nearly all actives have a fitted effect of over 55% in size. The note with it: NFkB-bla ME-180 viability, CellTiter-Glo luminescence, 5 h; series mostly up to 61 µM. The procedure, abridged:
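Cells are seeded (2,000 NFkB-bla ME-180 per well), rested overnight, and dosed with DMSO-dissolved compounds for 5 hr at 37 C. Viability is then read by CellTiter-Glo luminescence after 30 min at room temperature.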

The nature of assay [3]: qHTS assay to identify small molecule agonists of the endoplasmic reticulum stress response signaling pathway (AID 1159516; active = well fitted activation curve with a large enough effect in the signal ratio in the repeat runs, not every such curve was filed as active; the % refers to the signal ratio). The following applies: ESRE-bla HeLa, ER stress beta-lactamase reporter, 5 h; series mostly up to 61 µM. The procedure, abridged:
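Cells are seeded at 1,500 per well and incubated overnight. Compounds in DMSO are added for 5 hr at 37 C, then beta-lactamase FRET substrate for 2 hr at room temperature, and fluorescence at 460 and 530 nm is measured.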

Assay [4] is described as follows: qHTS assay to identify small molecule agonists of the endoplasmic reticulum stress response signaling pathway - cell viability counter screen (AID 1159517).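 Also: HeLa cells carrying an ER stress response element beta-lactamase reporter; nearly all actives have a fitted effect of over 50% in size.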 The following applies: ESRE-bla HeLa viability, CellTiter-Glo luminescence, 5 h; series mostly up to 61 µM. The procedure, abridged: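 Steps: seed 1,500 ESRE-bla HeLa cells per well; incubate overnight at 37 C, 5% CO2; add compounds in DMSO for 5 hr; run FRET substrate 2 hr RT; add CellTiter-Glo, wait 30 min, read luminescence.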

Assay [5] in a line: qHTS assay to identify small molecule antagonists of the retinoid-related orphan receptor gamma (ROR-gamma) signaling pathway - cell viability counter screen (AID 1159520; active = well fitted curve in the direction sought with a large enough effect in the repeat runs; an effect the other way counts as inactive or inconclusive; also: nearly all actives have a fitted effect of over 50% in size; also: potency is read from the fitted curve at half-maximal effect). The note with it: Tet-on RORgamma CHO cells viability, ATP luminescence, 16 h; series mostly up to 92.4 µM. In a few lines:
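Tet-on ROR gamma CHO cells were given compounds for 2 hr, then doxycycline hyclate at 1 uM final, and incubated 16 hr at 37 C. Viability was measured as ATP content by CellTiter-Glo luminescence.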

The nature of assay [6]: qHTS assay to identify small molecule agonists of the AP-1 signaling pathway - cell viability counter screen (AID 1159525). Also: nearly all actives have a fitted effect of over 55% in size. The following applies: ME-180 AP-1-bla cells viability, ATP luminescence, 5 h; series mostly up to 76.8 µM. The procedure, abridged: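 Same-well cytotoxicity counter screen of the Tox21 10K library in ME-180 cells. The readout is ATP-dependent luminescence after 5 h compound treatment. Data are normalised to DMSO and tetra n-octyl ammonium bromide controls.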

A short description of assay [7]: qHTS assay to identify small molecule agonists of the AP-1 signaling pathway (AID 1159526). The following applies: ME-180 (cervical carcinoma) AP-1-bla reporter, beta-lactamase FRET ratio, 5 h; series mostly up to 76.8 µM.
The target of assay [8] is Retinoic acid receptor RXR-alpha (Homo sapiens) (UniProt P19793). As to the kind of experiment: qHTS assay to identify small molecule agonists of the RXR signaling pathway (AID 1159527). Also: nearly all actives have a fitted effect of over 35% in size. The note with it: HEK293T RXRa-UAS-bla, beta-lactamase ratio, 16 h; series mostly up to 76.8 µM. In a few lines: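 qHTS of the Tox21 10K library in GeneBLAzer RXR-alpha HEK 293T cells carrying a beta-lactamase reporter […]; 16 hr treatment, 9-cis retinoic acid as agonist control, FRET read-out.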

Assay [9] in a line: qHTS assay to identify small molecule antagonists of the vitamin D receptor (VDR) signaling pathway - cell viability counter screen (AID 743225; active = well fitted curve in the direction sought with a large enough effect in the repeat runs; an effect the other way counts as inactive or inconclusive; also: nearly all actives have a fitted effect of over 50% in size). The following applies: VDR-bla HEK293T viability, CellTiter-Glo luminescence, 16 h; series mostly up to 61 µM. The procedure, abridged: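 Cells (VDR-UAS-bla HEK 293T) are plated, rested 4 h at 37C, dosed with compound and 3 nM final 1-alpha,25-dihydroxy vitamin D3, and incubated 16 h. Viability is taken from CellTiter-Glo luminescence in the reporter wells.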

Assay [10] addresses Nuclear receptor ROR-gamma (Homo sapiens) (UniProt P51449). As to the kind of experiment: qHTS assay to identify small molecule antagonists of the retinoid-related orphan receptor gamma (ROR-gamma) signaling pathway (AID 1159521; active = well fitted curve in the direction sought with a large enough effect in the repeat runs; an effect the other way counts as inactive or inconclusive; also: nearly all actives have a fitted effect of over 50% in size; also: potency is read from the fitted curve at half-maximal effect). The following applies: Tet-on RORgamma CHO cells, RORE-luciferase, 16 h; series mostly up to 92.4 µM. In a few lines: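 RORγ antagonism is scored from reduced reporter luminescence in Tet-on CHO cells. Induction used 1 uM final doxycycline hyclate for 16 h at 37 C, following a 2 h compound exposure.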

Sequence of Retinoic acid receptor RXR-alpha (Homo sapiens) (P19793 whole entry, looked up): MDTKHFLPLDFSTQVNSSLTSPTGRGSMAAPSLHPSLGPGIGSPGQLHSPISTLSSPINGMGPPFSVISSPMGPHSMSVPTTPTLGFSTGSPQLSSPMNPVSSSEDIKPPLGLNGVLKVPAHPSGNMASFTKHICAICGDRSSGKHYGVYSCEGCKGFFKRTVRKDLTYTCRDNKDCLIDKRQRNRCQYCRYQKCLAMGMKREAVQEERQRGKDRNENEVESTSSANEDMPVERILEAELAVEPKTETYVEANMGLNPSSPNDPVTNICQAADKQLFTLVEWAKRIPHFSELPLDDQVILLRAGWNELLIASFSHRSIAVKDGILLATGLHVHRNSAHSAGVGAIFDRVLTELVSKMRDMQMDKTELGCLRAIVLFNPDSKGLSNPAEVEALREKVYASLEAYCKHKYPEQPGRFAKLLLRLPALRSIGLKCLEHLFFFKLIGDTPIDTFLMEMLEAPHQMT

Turning to `CCCCCC1C(=O)CCC1CC(=O)OC` (stereo unspecified), the Potency result in assay [1], in [2], in assay [3], in assay [4], in [5] and in [6] was “inactive” throughout. Also, the Potency entry in [7] and in assay [8] was “inactive” throughout.
For `O=C1CCc2ccccc2O1`, the Potency entry in assay [1], in assay [9], in [2], in assay [3], in assay [4] and in [5] was “inactive” throughout. Also, the Potency entry in assay [6], in [7] and in [8] was “inactive” throughout.
As to `[Na+]`, the Potency entry in assay [1], in assay [9], in assay [2], in assay [3], in [4] and in assay [5] was “inactive” in each case. The Potency entry in assay [6], in assay [7] and in [8] was “inactive” each time.
For the molecule `Oc1c(Cl)ccc(Cl)c1Cl`, the Potency entry in [1], in assay [9], in assay [2], in assay [3], in assay [4] and in [5] was “inactive” throughout. The Potency entry in [6], in [7] and in [8] was “inactive” each time.
As for `C/C=C/C(=O)N(CC)c1ccccc1C`, the Potency entry in assay [1], in [3], in assay [4], in assay [5], in [10] and in [6] was “inactive” each time. Besides, the Potency result in assay [7] and in assay [8] was “inactive” throughout.
As for `Nc1ccc2c(O)cc(S(=O)(=O)O)cc2c1`, the Potency result in assay [1], in assay [2], in [3], in [4], in [5] and in assay [6] was “inactive” in each case. Also, the Potency result in [8] was “inactive”. Also, the Potency in assay [10] was 9.7 µM (active) and 5.45 µM (active).
As to `C=C[C@H]1CN2CC[C@H]1C[C@H]2[C@H](O)c1ccnc2ccc(OC)cc12`, the Potency result in [2], in assay [3], in [4], in assay [5], in assay [6] and in assay [7] was “inactive” in each case. Also, the Potency entry in assay [8] was “inactive”.
Consider `CC[C@]12CCCN3CCc4c(n(c5ccccc45)[C@@](O)(C(=O)OC)C1)[C@@H]32`, for which the Potency entry in [1], in [9], in assay [2], in [3], in assay [4] and in [5] was “inactive” throughout. Also, the Potency result in [6] and in assay [8] was “inactive” throughout.
For the molecule `CC(=O)OC(C)C`, the Potency result in assay [1], in assay [2], in assay [3], in assay [5], in assay [10] and in assay [6] was “inactive” each time. For the same molecule, the Potency entry in assay [7] and in assay [8] was “inactive” each time.
As for `C=C[Si](OCCOC)(OCCOC)OCCOC`, the Potency result in assay [1], in assay [9], in [2], in assay [3], in assay [4] and in [5] was “inactive” each time. Further, the Potency entry in [6], in assay [7] and in assay [8] was “inactive” in each case.
As to `c1ccc2ncccc2c1`, the Potency result in [1], in assay [9], in assay [2], in assay [3], in [4] and in [5] was “inactive” each time. For the same molecule, the Potency entry in assay [10], in [6], in [7] and in [8] was “inactive” throughout.
For the molecule `COC(=O)C(C)Oc1ccc(Oc2ncc(C(F)(F)F)cc2Cl)cc1` (stereo unspecified), the Potency result in assay [1], in [9], in assay [2], in assay [3], in assay [4] and in assay [5] was “inactive” each time. Moreover, the Potency result in assay [10], in assay [6] and in assay [7] was “inactive” in each case.
`C=C[C@H]1CN2CC[C@H]1C[C@@H]2[C@@H](O)c1ccnc2ccc(OC)cc12`: the Potency entry in [2], in assay [3], in assay [4], in assay [5], in assay [6] and in assay [7] was “inactive” throughout. The Potency result in [8] was “inactive”.
Consider `c1ccc2c(c1)ccc1ncccc12`, for which the Potency entry in assay [1], in assay [9], in assay [2], in assay [3], in assay [4] and in [5] was “inactive” throughout. Also, the Potency result in assay [10], in assay [6] and in assay [7] was “inactive” each time.
Turning to `O=C(CCCN1CCC(O)(c2ccc(Cl)cc2)CC1)c1ccc(F)cc1`, the Potency entry in assay [1], in assay [2], in assay [3], in assay [4], in assay [10] and in [6] was “inactive” throughout. Besides, in assay [7], the Potency entry is “inactive”. The Potency in assay [5] was 54.5 µM (active) and inactive.
Regarding `CNC[C@H](O)c1ccc(O)c(O)c1`, the Potency result in assay [1], in [9], in assay [2], in assay [3], in assay [4] and in assay [5] was “inactive” each time. For the same molecule, the Potency entry in [10], in [6], in [7] and in [8] was “inactive” in each case.
As to `CC(C)[C@@H]1CC[C@@H](C)CC1=O`, the Potency entry in [1], in assay [2], in [3], in assay [4], in [5] and in [6] was “inactive” in each case. For the same molecule, the Potency entry in assay [7] and in assay [8] was “inactive” each time.
For the molecule `Nc1ccc2c(c1)C(=O)c1ccccc1C2=O`, the Potency result in assay [1], in [9], in assay [2], in [3], in assay [4] and in [10] was “inactive” throughout. The Potency entry in [6], in assay [7] and in assay [8] was “inactive” in each case.
Take `CCC(Cc1c(I)cc(I)c(N)c1I)C(=O)O` (stereo unspecified): the Potency result in [1], in assay [2], in assay [3], in assay [4], in assay [5] and in [10] was “inactive” each time. In addition, the Potency entry in assay [6] and in assay [8] was “inactive” in each case.
`Oc1ccc(C(c2ccc(O)cc2)C(Cl)(Cl)Cl)cc1`: the Potency result in [2], in [3], in assay [4], in assay [5], in [6] and in assay [7] was “inactive” in each case.
For the molecule `Cc1ccc(/C(=C\CN2CCCC2)c2ccccn2)cc1`, the Potency entry in assay [1], in [9], in assay [2], in assay [3], in assay [4] and in [5] was “inactive” each time. Further, the Potency result in [6] and in [8] was “inactive” in each case.
On to `CC1(C)O[C@@H]2C[C@H]3[C@@H]4C[C@H](F)C5=CC(=O)C=C[C@]5(C)[C@@]4(F)[C@@H](O)C[C@]3(C)[C@]2(C(=O)CO)O1`, for which the Potency result in assay [1], in assay [9], in assay [2], in [3], in assay [4] and in [5] was “inactive” each time. The Potency result in assay [6] and in [7] was “inactive” throughout.
On to `CCCN1C=CN(C)C1`, for which the Potency result in assay [1], in [9], in assay [2], in [3], in assay [4] and in [5] was “inactive” throughout. The Potency entry in assay [6], in [7] and in [8] was “inactive” each time.
For `CCCCCCCCCCCCO`, the Potency result in [1], in [9], in [2], in [3], in [4] and in assay [5] was “inactive” throughout. In addition, the Potency result in assay [10], in assay [6] and in assay [7] was “inactive” in each case.
